# Screening data: PubChem, several laboratories
# PrP UTR inh: suppresses PrP 5' UTR mRNA reporter expression | cell-based PrP 5' UTR mRNA reporter, plate reader | inhibition, % (concentration not given with the values) | actives 0.35% (n = 340,000); in the data active = inhibition above about 52%; note: 0 = median of the neutral control wells
# SSB-PriA inh: blocks PriA binding to SSB C-terminal tail | AlphaScreen SSBct-PriA binding, biotinylated peptide | inhibition, % at 33 µM | actives 0.6% (n = 430,000); in the data active = inhibition mostly above about 37%, no sharp cut-off; inactive = mostly below about 20%;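 note: plate controls were negative control peptide for no effect and reference peptide for full effect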
# Mtb BioA inh: BioA (M. tuberculosis) enzyme inhibition; inhibition, % at 9.99 µM; actives 0.096% (n = 360,000); purified M. tuberculosis BioA enzyme, plate reader; in the data active = inhibition above about 40%
# Mtb hypoxia inh: reduces hypoxia-regulated biosensor signal in M. tuberculosis; actives 0.1% (n = 300,000); M. tuberculosis hypoxia-regulated fluorescent reporter, fluorescence; fluorescence inhibition, % (test concentration not listed); in the data active = fluorescence inhibition mostly above about 23%, no sharp cut-off; inactive = mostly below about 17%
# TcdB GH inh: TcdB glycohydrolase inhibition. actives 0.24% (n = 350,000). TcdB glycohydrolase enzymatic assay, plate reader. inhibition, % at 9.99 µM. P18177. AID 652162; in the data active = inhibition above about 10%
# FadD28 FP inh: inhibitors of Mycobacterium tuberculosis FadD28 bisubstrate binding; actives 0.22% (n = 360,000); AID 588549; FadD28 bisubstrate probe binding, fluorescence polarization; inhibition, % at 12.5 µM; in the data active = inhibition above about 8.5%, passing the limit was not always enough
# Numbers without * were called inactive; nt = no result given; ! = a repeat was not active. Shown are actives, neighbours in structure and some others; about 1% of the full set was active somewhere.
SMILES,PrP UTR inh,SSB-PriA inh,Mtb BioA inh,Mtb hypoxia inh,TcdB GH inh,FadD28 FP inh
COc1cc(CNc2ccc(C(=O)O)cc2)cc(Br)c1OCC(=O)NC(C)(C)C,-10,-6,nt,8,nt,0
CN(c1ccccc1)S(=O)(=O)c1ccc(NC(=O)CC(=O)c2ccccc2)cc1,-32,-8,nt,nt,1,25*
COc1ccc2nc(C)cc(NN=Cc3ccc(F)cc3)c2c1,nt,28,nt,78*,nt,nt
O=C(NCCn1ccnc1-c1ncccn1)Nc1cccs1,nt,124*,nt,nt,nt,nt
O=C(Cc1ccccn1)c1ccncc1,9,2,-1,8,10*,-3
Cc1ccc(/C=C2/SC(=O)NC2=S)o1,-27,-21,-2,-3,nt,16*
O=C(Nc1ccccc1Cl)c1ccccc1Oc1ccc(C(F)(F)F)cc1[N+](=O)[O-],-8,47*,-6,nt,nt,-1
O=C(Nc1ccc(Nc2ccc(-n3cccn3)nn2)cc1)c1ccc(C(F)(F)F)cc1,nt,18,nt,nt,nt,nt
Cc1ccc(/C=C2/SC(=S)N(N)C2=O)o1,nt,41,nt,nt,nt,nt
Clc1cccc(-c2nc(-c3ccccn3)no2)c1,47,-18,-1,4,nt,-3
O=C(O)c1cc(-n2cccn2)ccn1,nt,75*,nt,nt,nt,nt
CN(C)CCCN(C(=O)c1ccc(S(=O)(=O)N(C)C2CCCCC2)cc1)c1nc2ccc(F)cc2s1,-15,4,0,6,2,-4
COc1ccc(OC)c(N2C(=O)NC(=O)/C(=C\c3ccc([N+](=O)[O-])s3)C2=O)c1,-24,13,1,-3,0,23*
CCc1ccc(NC(=S)N(Cc2ccc(Cl)cc2)Cc2ccc(C(=O)O)cc2)cc1,-12,0,nt,-7,3,17*
O=C(COC(=O)c1cccc(Cl)c1)NC1CCS(=O)(=O)C1 (stereo unspecified),-19,-5,-1,-17,1,-1
CCSc1nnc(NC(=O)c2ccc3nc[nH]c3c2)s1,-35,-1,2,10,1,-1
CCN(CCO)c1ccc(Nc2cc(-c3ccc(-c4ccccc4)cc3)ncn2)cc1,nt,nt,0,nt,0,-2
CCOc1ccc(-c2cc(N)n(S(=O)(=O)c3cccc4nsnc34)n2)cc1,-15,24,1,-2,2,-1
O=C(c1cc2n(n1)CCCO2)N1CCn2c1nc1ccccc12,nt,0,nt,nt,nt,nt
CC(NC(=O)NC1CCCCC1)c1ccc2c(c1)OCO2 (stereo unspecified),-21,-5,nt,8,0,0
c1ccc2c(-c3cc(C4CCNCC4)[nH]n3)cccc2c1,4,39*,-1,13,1,-1
O=C(NC(=S)Nc1ccc(N2CCCC2)cc1)c1ccccc1[N+](=O)[O-],-21,42,-1,-1,-1,0
O=C(CSc1nnc(NC(=O)c2ccc(F)cc2)s1)NCc1ccco1,-12,-9,0,5,0,-1
CNc1n[nH]c(=S)s1,-11,7,-1,-11,24*,0
CNc1nc(-c2ccccn2)nnc1-c1ccccc1,-3,91*,0,nt,nt,-1
SMILES,PrP UTR inh,SSB-PriA inh,Mtb BioA inh,Mtb hypoxia inh,TcdB GH inh,FadD28 FP inh
CCN(Cc1ccccc1)S(=O)(=O)c1ccc(C(=O)N(CCCN(C)C)c2nc3ccc(F)cc3s2)cc1,6,37*!,-3,4,1,-1
COc1ccc(C=NNC(=O)CNC(=O)c2ccncc2)cc1,nt,-6,nt,4,nt,nt
CCN1CCN(c2oc(-c3ccccc3C)nc2S(=O)(=O)c2ccccc2)CC1,-10,39*,nt,7,10*,-2
CCn1cc(NC(=O)Nc2ccc(OC(F)F)cc2)c2ccccc21,nt,40*,nt,nt,nt,nt
COc1ccc2oc(C(=O)OCC(=O)NC3CCCC3)c(C)c2c1,-18,1,-2,3,1,-1
Cc1cccc(NC(=O)C(C)SCc2nc3sc4c(c3c(=O)[nH]2)CCCC4)n1 (stereo unspecified),-27,-1,1,1,3,-1
COc1ccc(C2C(C(C)=O)=C(C)N=c3sc(=Cc4cc(C)n(C)c4C)c(=O)n32)c(OC)c1 (stereo unspecified),nt,4,nt,-18,nt,nt
c1coc(-c2cc(C3CCNCC3)[nH]n2)c1,-1,-14,nt,12,-5,0
O=C(c1ccc(Br)c([N+](=O)[O-])c1)N1CCN(Cc2ccccc2)CC1,2,18,4,-10,-1,1
Cc1ccnc2c1ccc1c(C)ccnc12,55*,98*,-5,nt,nt,0
O=C1CC(=Nc2ccc([N+](=O)[O-])cc2)NN1c1c(Cl)cc(Cl)cc1Cl,nt,nt,-1,nt,3,15*
C[C@H]1CN([C@@H](C)CO)C(=O)c2cc(C#CCc3ccccc3)cnc2O[C@H]1CN(C)C(=O)C1CCOCC1,nt,nt,3,nt,nt,nt
CC(=O)N(C)c1ccc(OCC(O)CN(Cc2ccco2)S(=O)(=O)c2ccc(C)cc2)cc1 (stereo unspecified),-12,-3,-1,nt,nt,5
Cc1ccc(-c2cc(C(=O)N3CCC(NC(=O)c4ccc5c(c4)OCO5)CC3)[nH]n2)c(C)c1,nt,-4,nt,nt,nt,nt
Cn1cccc1/C=C1/C(=O)NC(=S)N(Cc2ccc(F)cc2)C1=O,-5,8,-2,11,1,44*
COc1cccc(NC(=O)Cn2cc(-c3nnc(C)o3)c3ccccc32)c1,nt,-8,nt,nt,nt,nt
CCN(CCn1cccn1)C(=O)CC1C(=O)NCCN1Cc1ccc(F)cc1 (stereo unspecified),-14,-6,-1,0,0,-3
COCC(=O)Nc1ccc(Nc2ccc(-n3cccn3)nn2)cc1,nt,83*,nt,nt,nt,nt
CCOc1ccc(-c2nc(CSCC(=O)NCC3CCCO3)c(C)o2)cc1 (stereo unspecified),-3,17,0,7,-2,-2
CC(=O)N1CCc2c(sc(NC(=O)c3ccc([N+](=O)[O-])o3)c2C#N)C1,34,0,3,40*,1,0
NC(=O)N/N=C1/CCCC1c1ccccn1 (stereo unspecified),nt,67*,nt,nt,nt,nt
CCn1c(NC(=O)/C=C/c2ccc(F)cc2)nc2ccccc21,6,-8,nt,0,1,-2
O=C(COc1ccccc1)Nc1nc2c(s1)-c1cccc3cccc-2c13,nt,42*,nt,nt,nt,nt
Cc1ccc(C)c(S(=O)(=O)N2CCN(Cc3cc4c(cc3O)OCO4)CC2)c1,-21,41*,nt,4,0,-1
O=[N+]([O-])c1cc(C(F)(F)F)ccc1NC1CCN(Cc2ccccc2)C1 (stereo unspecified),2,43*,5,-4,1,1
Cc1ccc2cc(C3C(C#N)=C(N)Oc4c3ccc3cccnc43)c(=O)[nH]c2c1 (stereo unspecified),-4,79*,1,2,2,-1
O=C(O)c1cc(NN=C/C=C/c2ccccc2)ccc1Cl,nt,-4,nt,-10,nt,nt
O=c1c2ccc(Cl)cc2[nH]c(=S)n1-c1cccnc1,-26,-15,nt,4,10*,-2
CN(C)S(=O)(=O)NCc1ccc2c(c1)OCO2,-18,-5,0,9,nt,-3
